How the values were obtained:
Experiment in all cases: DAPPL (digital affinity profiling via proximity ligation, sequencing); 10 mM Tris-HCl pH 7.5, 50 mM NaCl, 1 mM DTT, 4% glycerol, room temperature, 30 min; GST-TFs on glutathione beads, 16-mer random dsDNA library, 0.1% formaldehyde crosslink after washing; high values mean tight binding
Details in all cases: protein: recombinant; tags: N-terminal GST; dsDNA, one strand shown
ERF = molecular target: T1, ERF (Homo sapiens, UniProt P50548 1-548)
T1 sequence: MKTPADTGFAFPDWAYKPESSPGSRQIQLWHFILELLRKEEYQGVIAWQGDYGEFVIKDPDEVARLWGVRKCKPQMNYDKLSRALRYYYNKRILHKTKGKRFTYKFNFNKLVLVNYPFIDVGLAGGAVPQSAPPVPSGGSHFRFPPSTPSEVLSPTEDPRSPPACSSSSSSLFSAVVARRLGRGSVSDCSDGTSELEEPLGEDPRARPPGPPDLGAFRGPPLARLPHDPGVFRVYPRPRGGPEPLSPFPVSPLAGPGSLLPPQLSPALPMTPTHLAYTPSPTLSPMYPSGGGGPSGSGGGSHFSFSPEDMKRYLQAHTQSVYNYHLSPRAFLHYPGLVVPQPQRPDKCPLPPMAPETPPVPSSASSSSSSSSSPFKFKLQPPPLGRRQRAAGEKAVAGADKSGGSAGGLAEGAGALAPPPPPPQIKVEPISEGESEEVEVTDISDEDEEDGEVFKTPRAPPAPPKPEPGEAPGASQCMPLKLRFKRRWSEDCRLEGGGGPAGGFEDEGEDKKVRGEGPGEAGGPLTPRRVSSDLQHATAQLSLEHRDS
How it was run: (§1)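 Each value of binding signal is a hexamer's read frequency for a factor divided by the same hexamer's frequency in the tag-only sample. Barcoded, bead-captured GST fusions of human transcription factors made in yeast were pooled with that sample and incubated with 200 nmole of a random double-stranded 16-mer DNA library in Tris/NaCl/DTT/glycerol buffer at room temperature for 30 min. Washing, 0.1% formaldehyde crosslinking, proximity ligation, PCR and Illumina NextSeq500 sequencing followed.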

ETV3L = molecular target: T2, ETV3L (Homo sapiens, UniProt Q6ZN32 1-361)
T2 sequence: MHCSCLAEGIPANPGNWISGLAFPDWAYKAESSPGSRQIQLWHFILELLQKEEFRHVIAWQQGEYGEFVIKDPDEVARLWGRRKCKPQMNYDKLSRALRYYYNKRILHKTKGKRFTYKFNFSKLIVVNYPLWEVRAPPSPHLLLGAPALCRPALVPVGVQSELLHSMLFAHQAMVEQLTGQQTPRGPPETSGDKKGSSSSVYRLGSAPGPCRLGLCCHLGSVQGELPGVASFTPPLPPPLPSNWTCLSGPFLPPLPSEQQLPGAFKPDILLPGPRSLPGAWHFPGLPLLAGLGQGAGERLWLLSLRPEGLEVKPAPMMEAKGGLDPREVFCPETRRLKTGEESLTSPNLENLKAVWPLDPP
How it was run: as §1

ETS2 = molecular target: T3, ETS2 (Homo sapiens, UniProt P15036 1-469)
T3 sequence: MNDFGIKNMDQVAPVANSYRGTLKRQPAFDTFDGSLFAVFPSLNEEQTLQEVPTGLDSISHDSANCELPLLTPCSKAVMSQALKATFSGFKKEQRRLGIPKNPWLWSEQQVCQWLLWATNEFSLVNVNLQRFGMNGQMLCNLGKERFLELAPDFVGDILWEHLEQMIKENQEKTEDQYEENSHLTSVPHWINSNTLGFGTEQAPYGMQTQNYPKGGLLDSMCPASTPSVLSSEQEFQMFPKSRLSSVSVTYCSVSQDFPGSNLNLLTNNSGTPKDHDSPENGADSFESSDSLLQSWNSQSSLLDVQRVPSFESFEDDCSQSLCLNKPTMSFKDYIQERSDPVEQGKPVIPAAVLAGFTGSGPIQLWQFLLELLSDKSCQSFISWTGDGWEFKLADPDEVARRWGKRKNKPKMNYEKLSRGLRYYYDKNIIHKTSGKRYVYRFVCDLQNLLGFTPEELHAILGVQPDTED
How it was run: as §1

ETV7 = molecular target: T4, ETV7 (Homo sapiens, UniProt Q9Y603 1-341)
T4 sequence: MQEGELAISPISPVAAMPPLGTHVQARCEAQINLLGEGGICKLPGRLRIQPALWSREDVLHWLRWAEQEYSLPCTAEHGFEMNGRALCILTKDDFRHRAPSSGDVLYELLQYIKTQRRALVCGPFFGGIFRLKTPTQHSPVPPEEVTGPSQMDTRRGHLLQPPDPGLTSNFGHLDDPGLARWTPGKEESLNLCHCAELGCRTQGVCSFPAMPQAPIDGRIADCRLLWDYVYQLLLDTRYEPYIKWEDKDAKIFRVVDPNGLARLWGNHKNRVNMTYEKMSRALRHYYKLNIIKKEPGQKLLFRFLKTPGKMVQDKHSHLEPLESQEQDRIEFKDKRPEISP
How it was run: as §1

ELF5 = molecular target: T5, ELF5 (Homo sapiens, UniProt Q9UKW6-2 1-255)
T5 sequence: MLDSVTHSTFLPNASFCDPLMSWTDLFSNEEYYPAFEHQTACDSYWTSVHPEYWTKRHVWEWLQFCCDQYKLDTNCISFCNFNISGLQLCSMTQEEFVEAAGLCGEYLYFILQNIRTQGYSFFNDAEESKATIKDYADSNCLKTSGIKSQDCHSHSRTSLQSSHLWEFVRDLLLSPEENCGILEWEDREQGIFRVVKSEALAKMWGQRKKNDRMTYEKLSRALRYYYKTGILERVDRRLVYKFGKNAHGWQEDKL
How it was run: as §1

ETV3 = molecular target: T6, ETV3 (Homo sapiens, UniProt P41162-2 1-143)
T6 sequence: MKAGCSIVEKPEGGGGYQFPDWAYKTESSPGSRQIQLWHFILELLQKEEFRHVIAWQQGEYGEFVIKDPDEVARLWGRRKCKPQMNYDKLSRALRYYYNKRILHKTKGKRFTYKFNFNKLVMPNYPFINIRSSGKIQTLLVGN
How it was run: as §1

ETV6 = ETV6 (Homo sapiens, UniProt P41212 1-452)
How it was run: as §1

SPDEF = molecular target: T7, SPDEF (Homo sapiens, UniProt O95238 1-335)
T7 sequence: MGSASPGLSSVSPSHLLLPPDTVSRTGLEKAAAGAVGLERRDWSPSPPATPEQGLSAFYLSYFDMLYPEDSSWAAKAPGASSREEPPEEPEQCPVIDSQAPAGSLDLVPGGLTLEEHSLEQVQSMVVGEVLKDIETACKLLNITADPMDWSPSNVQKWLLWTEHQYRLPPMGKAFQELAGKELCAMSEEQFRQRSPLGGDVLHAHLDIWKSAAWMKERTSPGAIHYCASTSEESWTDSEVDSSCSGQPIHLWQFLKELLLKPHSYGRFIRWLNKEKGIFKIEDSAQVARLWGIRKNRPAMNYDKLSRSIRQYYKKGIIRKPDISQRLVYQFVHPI
How it was run: as §1

ETV6, sequence (P41212 whole entry): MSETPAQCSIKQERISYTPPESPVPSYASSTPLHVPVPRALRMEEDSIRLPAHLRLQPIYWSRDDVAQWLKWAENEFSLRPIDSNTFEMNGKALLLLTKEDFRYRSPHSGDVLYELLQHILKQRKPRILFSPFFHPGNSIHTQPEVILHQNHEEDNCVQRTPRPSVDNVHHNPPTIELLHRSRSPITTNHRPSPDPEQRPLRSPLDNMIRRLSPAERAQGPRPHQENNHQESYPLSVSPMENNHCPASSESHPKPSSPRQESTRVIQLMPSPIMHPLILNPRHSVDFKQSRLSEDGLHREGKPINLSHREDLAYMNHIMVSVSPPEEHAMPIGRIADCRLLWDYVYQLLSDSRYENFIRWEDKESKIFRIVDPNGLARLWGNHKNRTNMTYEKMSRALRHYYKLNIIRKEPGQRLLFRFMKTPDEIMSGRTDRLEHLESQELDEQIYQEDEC

Row | Sequence | binding signal (ERF) | binding signal (ETV3L) | binding signal (ETS2) | binding signal (ETV7) | binding signal (ELF5) | binding signal (ETV3) | binding signal (ETV6) | binding signal (SPDEF)
1 | AAGCTG | 1.18 fold enrichment (6-mer frequency, TF over GST control) | 1.05 fold enrichment (6-mer frequency, TF over GST control) | 1.13 fold enrichment (6-mer frequency, TF over GST control) | 1.18 fold enrichment (6-mer frequency, TF over GST control) | 1.11 fold enrichment (6-mer frequency, TF over GST control) | 1.24 fold enrichment (6-mer frequency, TF over GST control) | 1.08 fold enrichment (6-mer frequency, TF over GST control) | –
2 | GAAAAA | 1.08 fold enrichment (6-mer frequency, TF over GST control) | 1.16 fold enrichment (6-mer frequency, TF over GST control) | 1.2 fold enrichment (6-mer frequency, TF over GST control) | 1.16 fold enrichment (6-mer frequency, TF over GST control) | 1.22 fold enrichment (6-mer frequency, TF over GST control) | 1.09 fold enrichment (6-mer frequency, TF over GST control) | 1.17 fold enrichment (6-mer frequency, TF over GST control) | –
3 | AATCGC | 1.01 fold enrichment (6-mer frequency, TF over GST control) | 1.05 fold enrichment (6-mer frequency, TF over GST control) | 1.17 fold enrichment (6-mer frequency, TF over GST control) | 1.07 fold enrichment (6-mer frequency, TF over GST control) | 1.1 fold enrichment (6-mer frequency, TF over GST control) | 1.08 fold enrichment (6-mer frequency, TF over GST control) | 1.17 fold enrichment (6-mer frequency, TF over GST control) | –
4 | AGGGCT | 1.1 fold enrichment (6-mer frequency, TF over GST control) | 1.06 fold enrichment (6-mer frequency, TF over GST control) | 1.02 fold enrichment (6-mer frequency, TF over GST control) | 1.12 fold enrichment (6-mer frequency, TF over GST control) | 1.05 fold enrichment (6-mer frequency, TF over GST control) | 1.06 fold enrichment (6-mer frequency, TF over GST control) | 1.09 fold enrichment (6-mer frequency, TF over GST control) | –
5 | CGAACT | 1.16 fold enrichment (6-mer frequency, TF over GST control) | 1.12 fold enrichment (6-mer frequency, TF over GST control) | 1.18 fold enrichment (6-mer frequency, TF over GST control) | 1.15 fold enrichment (6-mer frequency, TF over GST control) | 1.07 fold enrichment (6-mer frequency, TF over GST control) | 1.18 fold enrichment (6-mer frequency, TF over GST control) | 1.13 fold enrichment (6-mer frequency, TF over GST control) | –
6 | GATAAT | 1.11 fold enrichment (6-mer frequency, TF over GST control) | 1.12 fold enrichment (6-mer frequency, TF over GST control) | 1.18 fold enrichment (6-mer frequency, TF over GST control) | 1.12 fold enrichment (6-mer frequency, TF over GST control) | 1.08 fold enrichment (6-mer frequency, TF over GST control) | 1.15 fold enrichment (6-mer frequency, TF over GST control) | 1.05 fold enrichment (6-mer frequency, TF over GST control) | –
7 | CCCATG | 1.14 fold enrichment (6-mer frequency, TF over GST control) | 1.11 fold enrichment (6-mer frequency, TF over GST control) | 1.02 fold enrichment (6-mer frequency, TF over GST control) | – | – | 1.14 fold enrichment (6-mer frequency, TF over GST control) | 1.12 fold enrichment (6-mer frequency, TF over GST control) | 1.1 fold enrichment (6-mer frequency, TF over GST control)
8 | GTCACT | 1.07 fold enrichment (6-mer frequency, TF over GST control) | 1.08 fold enrichment (6-mer frequency, TF over GST control) | 1.13 fold enrichment (6-mer frequency, TF over GST control) | 1.09 fold enrichment (6-mer frequency, TF over GST control) | 1.07 fold enrichment (6-mer frequency, TF over GST control) | 1.01 fold enrichment (6-mer frequency, TF over GST control) | – | –
9 | TGATCG | 1.24 fold enrichment (6-mer frequency, TF over GST control) | 1.09 fold enrichment (6-mer frequency, TF over GST control) | 1.03 fold enrichment (6-mer frequency, TF over GST control) | 1.03 fold enrichment (6-mer frequency, TF over GST control) | 1.04 fold enrichment (6-mer frequency, TF over GST control) | 1.11 fold enrichment (6-mer frequency, TF over GST control) | 1.12 fold enrichment (6-mer frequency, TF over GST control) | –
10 | CCATTA | 1.07 fold enrichment (6-mer frequency, TF over GST control) | 1.16 fold enrichment (6-mer frequency, TF over GST control) | 1.12 fold enrichment (6-mer frequency, TF over GST control) | 1.13 fold enrichment (6-mer frequency, TF over GST control) | 1.08 fold enrichment (6-mer frequency, TF over GST control) | 1.11 fold enrichment (6-mer frequency, TF over GST control) | 1.13 fold enrichment (6-mer frequency, TF over GST control) | –

— article PMC7862700, “An all-to-all approach to the identification of sequence-specific readers for epigenetic DNA modifications on cytosine”
